Screening data as filed in PubChem.
Shown are actives, neighbours in structure and some others; about 6.1% of the full set was active somewhere.
Luciferase inh = inhibitors of firefly luciferase; purified firefly luciferase, luminescence, 8 min; Potency, µM (series often up to 57.1 µM), for inactives: top-dose activity change, negative = inhibition, hits mostly inhibitors; 72,000 tested, 2.2% active; P08659; also: nearly all actives have a fitted effect of over 40% in size
Target sequence (P08659 whole entry, looked up): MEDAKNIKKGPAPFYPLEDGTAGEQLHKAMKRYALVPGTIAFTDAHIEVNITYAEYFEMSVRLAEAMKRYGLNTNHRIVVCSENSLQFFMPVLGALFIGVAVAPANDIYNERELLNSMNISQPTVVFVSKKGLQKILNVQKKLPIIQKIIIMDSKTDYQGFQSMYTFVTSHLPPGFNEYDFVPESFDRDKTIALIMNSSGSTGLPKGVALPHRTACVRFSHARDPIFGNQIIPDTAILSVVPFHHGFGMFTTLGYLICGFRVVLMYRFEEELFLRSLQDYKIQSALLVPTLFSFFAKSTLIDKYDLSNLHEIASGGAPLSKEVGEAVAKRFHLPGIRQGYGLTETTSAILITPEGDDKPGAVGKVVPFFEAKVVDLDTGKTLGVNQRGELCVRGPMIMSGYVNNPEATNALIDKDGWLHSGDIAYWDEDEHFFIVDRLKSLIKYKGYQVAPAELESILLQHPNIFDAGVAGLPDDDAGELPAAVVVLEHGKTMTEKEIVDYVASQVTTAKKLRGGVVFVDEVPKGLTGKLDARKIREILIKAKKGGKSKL
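qHTS concentration-response profiling: light output of P. pyralis luciferase with luciferin and 10 uM ATP, imidazole buffer pH 7.2. Read by luminescence after 8-min room-temperature incubation.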
Tau filament bind = tau filament binding | 71,000 tested, 2% active | Potency, µM (titrated, usually from 57.1 µM), without a hit: at the top dose activity change, negative = inhibition | P10636 | recombinant tau filaments, thioflavin S fluorescence, 15 h; filaments grown with octadecylsulfate alongside compound;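 also: actives lower thioflavin S fluorescence by blocking filaments or displacing dye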
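Quantitative HTS: thioflavine S signal from ODS-induced tau filaments, excited at 450 nm, emission 510 nm. Conditions: 1 uM tau, 30 uM ODS, 15 h at 37 C, pH 7.4.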
Bst PK mod = pyruvate kinase (B. stearothermophilus) modulation. purified pyruvate kinase, luminescence ATP production; ribose 5-phosphate activator present at AC10. Potency, µM. 51,000 tested, 1.2% active. AID 361; in the data active = potency below about 11 µM; inconclusive = mostly about 12 µM to 25 µM;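 the screen sought inhibitors and activators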;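 also: scaled between full activation by ribose 5 phosphate and full inhibition by luteolin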
ERK AVP inh = blocks ERK signaling stimulated by vasopressin | HEK293-V1b, vasopressin-stimulated pERK AlphaScreen | Potency, µM (series often up to 57.5 µM), inactives show top-dose activity, negative = inhibition, usual class: inhibitors | 72,000 tested, 0.99% active | AID 995; also: nearly all actives have a fitted effect of over 55% in size
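HEK293 cells stably expressing V1b receptor, preincubated 30 min at 37 °C with compound, then stimulated 5 min with 25 nM vasopressin. Phospho-ERK by AlphaScreen SureFire after 5 h RT; normalized to DMSO and vasopressin; AC50 by Hill fit.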
15-hLO inh = inhibitors of human 15-lipoxygenase (ALOX15) | purified 15hLO-1, xylenol orange hydroperoxide absorbance | P16050 | Potency, µM (highest dose often 57.1 µM), for inactives: at the top dose activity change, negative = inhibition, actives largely listed as inhibitors | 74,000 tested, 1.4% active; also: nearly all actives have a fitted effect of over 55% in size
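Hydroperoxide formed from arachidonic acid (50 uM) by purified human 15hLO-1 (40 nM) oxidizes ferrous iron, and the ferric-xylenol orange complex is read at 573 versus 405 nm. Compounds were preincubated 15 min; reaction ran 6 min at room temperature.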
Hsp90 Hop PPI = changes Hsp90-Hop TPR2A binding signal, up or down; AID 595; 71,000 tested, 0.44% active; AlphaScreen TPR2A-His6 binding biotin-Hsp90 C-terminal peptide; Potency, µM (titrated, usually from 57 µM), without a hit: at the highest dose activity change, negative = inhibition; active = well fitted curve in either direction with a large enough effect; inconclusive = small, poorly fitted or top-dose-only effect, or another doubt
Starred values were filed as active, the others as inactive; i = inactive; ? = inconclusive; . = no result given; ! = not confirmed by another sample; [ ] = dose if it differs, or a comment. Unless noted, calls follow the shape of the dose curve; as a rule, active = well fitted curve in the direction sought with a large enough effect; inconclusive = small, poorly fitted or top-dose-only effect, or another doubt; inactive = no such curve, though single readings can be large; an effect the other way counts as inactive or inconclusive. Unless noted, % is scaled to controls: 0 for no effect and ±100 for the full control effect; potency is read from the fitted curve at half-maximal effect.

SMILES | Luciferase inh | Tau filament bind | Bst PK mod | ERK AVP inh | 15-hLO inh | Hsp90 Hop PPI
CN(C)c1ccc(N)cc1 | . | 13µM* | . | ? | ? | ?
CSC([N-]/N=C/c1cccc(C)n1)=[S]=[Cu].CS[C@H]([S-])[N-]/N=C/c1cccc(C)n1 | -3%[11.4 µM] | ? | . | ? | ? | 3.2µM*
CC1=CC(=O)NP(=O)(Oc2ccc3ccccc3c2)N1 (stereo unspecified) | -3% | -4% | >57 | -3% | 13µM* | -2%
CC1CCCCN1CC(=O)c1ccc2cc[nH]c2c1 (stereo unspecified) | -9% | 25µM* | . | . | -21% | -23%
Nc1c(C(=O)NCCN2CCOCC2)c2nc3ccccc3nc2n1Cc1ccco1 | -1% | i | . | 16µM* | 13µM* | -5%
Cn1c(O)c(C=NCc2ccco2)c(=O)n(C)c1=O | 4% | -5% | . | ? | 32µM* | -1%
c1ccc(Nc2ccc3ccccc3c2)cc1 | . | -17% | . | 27% | -8% | 10%
CC[C@H](CO)NC(=O)[C@@H]1C=C2c3cccc4c3c(cn4C)C[C@@H]2N(C)C1 | -2% | 12% | . | -1% | -9% | -10%
C=C(C)CN1CC[C@@]23c4c5ccc(O)c4O[C@H]2c2[nH]c4ccccc4c2C[C@]3(O)[C@@H]1C5 | -1% | ? | . | 2% | -9%[25.6 µM] | -7%
C=C(C)[C@H]1Cc2c(ccc3c2O[C@H]2COc4cc(OC)c(OC)cc4[C@@H]2C3=O)O1 | 5% | -3% | . | 6% | -15% | -25%
N#CS.N=C=S.N=C=S.[Cu].[NH2-].[NH2-].[NH2-].[NH2-].c1ccc2ncccc2c1 | 2%[11.4 µM] | -4%[11.4 µM] | . | 6%[11.5 µM] | 2.5µM* | 0%[11 µM]
[O-]/[N+](=C/c1cccnc1)c1ccc(Br)cc1 | 10µM* | -12%[11.4 µM] | . | ? | -16%[11.4 µM] | -9%[11 µM]
Cc1cc(N2CCOCC2)nc2ccc(NC(=O)CCC(=O)N3CCC4(CC3)OCCO4)cc12 | 13µM* | -5% | . | 2% | 11% | -13%
C[C@H](N)[C@H](O)c1ccc(O)c(O)c1 | -9%[25.5 µM] | 21%[25.6 µM] | . | -14%[25.7 µM] | 3.2µM*! | ?
CC(C)C[C@H]1C(=O)N2CCC[C@@H]2[C@]2(O)O[C@](NC(=O)[C@H]3C=C4c5cccc6[nH]cc(c56)C[C@H]4N(C)C3)(C(C)C)C(=O)N12 | -4%[11.4 µM] | i | . | . | . | ?
C=CCN1C[C@H](C)N([C@H](c2ccc(C(=O)N(CC)CC)cc2)c2cccc(O)c2)C[C@H]1C | 4% | 40µM* | . | 2% | -1%[25.6 µM] | -2%
O=C1C[C@H]2OCCC=C3CN4CC[C@@]56c7ccccc7N1[C@@H]5[C@H]2[C@H]3C[C@@H]46 | 2%[11.4 µM] | -28% | . | . | . | 2%
CNc1ccc2oc(C[C@@H]3O[C@@]4(CC[C@H]3C)O[C@@H]([C@@H](C)C(=O)c3ccc[nH]3)[C@@H](C)C[C@H]4C)nc2c1C(=O)O | -2% | -16% | . | . | . | -18%
COc1ccc(C[C@@H]2NC[C@H](O)[C@H]2OC(C)=O)cc1 | 1%[11.4 µM] | ? | . | . | . | -2%
C=CCc1c(C)[nH]c(=S)c(C#N)c1C | -4% | -15% | >57 | -15% | 16µM* | -6%
CC(C)CN1CC[C@@]2(CCCN(C(=O)Oc3ccccc3)C2)C1 | 0%[11.4 µM] | 5% | . | 0% | 7% | -4%
c1ccc2c(c1)-c1cccc3c1c-2cc1ccccc13 | . | 24% | . | 65% | 5% | 5µM*
Cn1cc(CCC(=O)N2CCC3(CC2)OCCO3)c2ccccc21 | 0% | -5% | >57 | -1% | -1% | -3%
CC(C)[N+](=O)[O-] | . | 6% | . | 8% | 6% | -5%
CC(=O)O.CC(=O)O.[Cd] | . | . | . | 1% | 16µM* | .
COC(=O)[C@H](N)CCCN=C(N)N[N+](=O)[O-] | 0% | -7% | . | 0% | 14% | -6%
Cc1cc(NC(=O)COC(=O)c2c(C)nn(Cc3ccccc3)c2Cl)no1 | -4% | 231% | >57 | 13% | -8% | 0%
